Results taken from PubChem BioAssay (NCATS).
Inconclusive results are not listed. Values without a mark were called inactive. Active and inactive are the calls of the source. Calls follow the shape of the dose curve; as a rule, active = well fitted cell-killing curve with a large enough effect; inconclusive = small, poorly fitted or top-dose-only effect, or effect the other way; inactive = no such curve, though single readings can be large or run the other way.

Assay: Quantitative highthroughput screen to assess conditional lethalithy of NOMO1 cells grown in Human Plasma-Like Medium with dialyzed fetal bovine serum (HPLM+ds) (AID 1963878); also: nearly all actives have a fitted effect of over 35% in size
Conditions: NOMO1 AML cells in HPLM+ds, CellTiter-Glo viability, 48 h; series mostly up to 45.8 µM; viability: at the top concentration
From the text: Assay Provider: Jason Cantor Ph.D.
Department of Biochemistry
University of Wisconsin-Madison, Madison, WI, USA
Chemical screening studies have identified drug sensitivities across hundreds of cancer cell lines but most putative therapeutics fail to translate. Discovery and development of drug candidates in models that more accurately reflect nutrient levels in human blood is a major challenge. Here we performed high-throughput screens in conventional versus Human Plasma-Like Medium (HPLM) to identify compounds that were "missed" when screening using the artificial culture condition. Sets of conditional anticancer compounds spanned phases of clinical development and included non-oncology drugs were assessed. […] We also traced conditional phenotypes for several chemotherapeutics to availability of HPLM-specific metabolites and confirmed others for compounds whose reported targets are encoded by nonessential genes. Our findings establish generalizable strategies for exploiting conditional lethality in HPLM to reveal therapeutic candidates and mechanisms of action in cancer cells.
Described herein are the results of each viability screens against three cell lines: NOMO1 (an acute myeloid leukemia cell line); P12-Ichikawa (a T-cell acute lymphoblastic leukemia); and SEM (a B-cell ALL). Each assay was screened using 3 different cell culture media: homemade human plasma-Like medium with 10% dialyzed fetal bovine serum (HPLM+ds); RPMI1640 with 10% untreated FBS and 5mM glucose (RPMI+s); and RPMI1640 with 10% dialyzed fetal bovine serum and 5 mM glucose (RPMI+ds).
PROTOCOL TABLE (as described by Inglese J, Shamu CE and Guy RK. 2007)
SEQUENCE No. (e.g., 1, 2, 3, etc.); […] (e.g., Cells, Incubation, Reagent, etc.); VALUE and DESCRIPTION.
1; Cells; 5 uL; white, solid bottom 1536-well Greiner assay plate.
2; Compounds; 23 nL; Kalypsis pin tool (Wako USA) equipped with a 1536-well pin head to transfer to the assay plates.
3; Incubation; 48 hours; 37C incubation.
4; Reagent; 3 uL; CellTiter Glo (Promega).
5; Incubation; 5 min, room temperature
6; Detection; Luminescence, Viewlux PerkinElmer.
NOTES (numbers refer to Sequence numbers above)
1. Briefly, 5 ul of cell reagent was dispensed using a Multidrop Combi Dispenser. The NOMO1 and SEM cells were plated at 500 cells/well and the P12-Ichikawa line at 1000 cells/well.
2. After seeding the cells, 23 nL of MIPE 4.1 library compounds (in DMSO) were added to each plate using a Kalypsys 1536 Pintool dispenser. Bortezomib at final concentration of […] and DMSO were added to each plate as positive and negative controls respectively. For each screen, MIPE 4.1 compounds were added over an eleven-point concentration range […] in 3-fold dilutions.
3. Each plate was covered with a stainless steel gasketed lid to prevent evaporation and incubated for 48 hour at 37C, 95% relative humidity, and 5% CO2.
4-5. Three microliter CellTilter-GloTM luminescent substrate mix (Promega) reagent was added to the assay plate and incubated at room temperature for 5 min.
6. The luminescence signal was measured using a ViewLux (PerkinElmer) multiplate reader with a 2 second exposure time per plate. Data for each compound were normalized as percent viability such that measurements for DMSO and the empty well controls in each plate were defined as 100% and 0%, respectively.
Potency is read from the fitted curve at half-maximal effect.

In order of rising “viability” value:
1. CCCCN1CCC(CNC(=O)c2c3n(c4ccccc24)CCCO3)CC1  77.1%
2. O=C(N[C@@H](c1ccccc1)[C@@H]1CCCCN1)c1cccc(C(F)(F)F)c1Cl  77.5%
3. COC(=O)N[C@H](C(=O)N1CCC[C@@H]1c1ncc(-c2ccc(-c3ccc(-c4cnc([C@@H]5CCCN5C(=O)[C@@H](NC(=O)OC)C(C)C)[nH]4)cc3)cc2)[nH]1)C(C)C  78.6%
4. Cc1ccccc1C(C(=O)NC1CCCC1)N(C(=O)Cn1cnc2ccccc21)c1cccc(F)c1 (stereo not given)  79.1%
5. CNC1CCCN(c2c(F)cc3c(=O)c(C(=O)O)cn(C4CC4)c3c2OC)C1 (stereo not given)  81.2%
6. CC(C)Oc1cc(Nc2nc(N[C@@H](C)c3ccc(F)cn3)ncc2Cl)[nH]n1  83.6%
7. CC(C)(C)NC(=O)Nc1cccc(Nc2ncc(F)c(NC(C)(C)CO)n2)c1  85.3%
8. NC(=O)NN=Cc1ccc([N+](=O)[O-])o1  87.5%
9. C[N+]1(C)[C@@H]2C[C@@H](OC(=O)C(O)(c3cccs3)c3cccs3)C[C@H]1[C@@H]1O[C@@H]12  89%
10. CC(C)n1cnc2c(NCCCCCCNC(=O)OC(C)(C)C)nc(NCCO)nc21  89.5%
11. O=C1CCc2ccc(OCCCCN3CCN(c4cccc(Cl)c4Cl)CC3)cc2N1  89.7%
12. CO[C@H]1C=CO[C@@]2(C)Oc3c(C)c(O)c4c(O)c(c5c(c4c3C2=O)NC2(CCN(CC(C)C)CC2)N=5)=NC(=O)C(C)=CC=C[C@H](C)[C@H](O)[C@@H](C)[C@@H](O)[C@@H](C)[C@H](OC(C)=O)[C@H]1C  90.1%
13. CC(=O)NC[C@H]1CN(c2ccc(N3CCOCC3)c(F)c2)C(=O)O1  91.7%
14. CCC[C@H]1C[C@H](C(=O)N[C@@H]([C@@H]2O[C@@H](SC)[C@@H](O)[C@@H](O)[C@@H]2O)[C@H](C)Cl)N(C)C1  93.6%
15. COc1ccc(C(=O)CC(=O)c2ccc(C(C)(C)C)cc2)cc1  95.6%
16. Cc1oncc1C(=O)Nc1ccc(C(F)(F)F)cc1  95.7%
17. CCOC(=O)N1CCC(=C2c3ccc(Cl)cc3CCc3cccnc32)CC1  96.3%
18. Cc1noc(-c2ccc(CSCCC(=O)O)cc2)c1NC(=O)OC(C)c1ccccc1Cl (stereo not given)  96.3%
19. Cc1nccn1CC1CCc2c(c3ccccc3n2C)C1=O (stereo not given)  97.4%
20. O=c1cc(N2CCOCC2)oc2c(-c3ccccc3)cccc12  99.1%
21. NNC(=O)c1ccncc1  100%
22. O=C(O)c1ccccc1C(=O)Nc1ccc(-c2ccccc2)cc1  101%
23. CCOC(=O)[C@@]1(CCCCCCOc2ccc(Cl)cc2)CO1  101%
24. C[C@@H](NCc1cc2ccccc2[nH]1)c1cccc2ccccc12  105%
25. C[C@@H]1CC=CC=CC=CC=C[C@@H](O[C@@H]2O[C@H](C)[C@@H](O)[C@H](N)[C@H]2O)C[C@@H]2O[C@](O)(C[C@@H](O)C[C@@H]3O[C@@H]3C=CC(=O)O1)C[C@H](O)[C@@H]2C(=O)O  106%
26. C=CC(=O)Nc1cccc(Oc2nc(Nc3ccc(N4CCN(C)CC4)cc3)ncc2Cl)c1  106%
27. O=c1c(-c2ccc(O)cc2)coc2cc(O)ccc12  107%
28. OC(CN1CCC(Cc2ccc(F)cc2)CC1)c1ccc(Cl)cc1 (stereo not given)  107%
29. O=C1c2c(O)cc(O)cc2O[C@H](c2cc(O)c(O)c(O)c2)[C@H]1O  108%
30. Nc1ncnc2ccccc12  112%

In the case of `CC(=O)Nc1cccc(-n2c(=O)n(C3CC3)c(=O)c3c(Nc4ccc(I)cc4F)n(C)c(=O)c(C)c32)c1`, the Potency is reported as 235 nM (active).
With `C[C@H]1[C@@H](OC(=O)CCC(=O)O)O[C@@H]2O[C@@]3(C)CC[C@@H]4[C@H](C)CC[C@@H]1[C@@]24OO3` the Potency was 2090 nM (active).
For `COc1cc2nc(-c3ccc(N4CCN(C)CC4)cc3)nc(NCCN3CCOCC3)c2cc1OC`, the Potency was 526 nM (active).
For `S=c1nc[nH]c2nc[nH]c12`, the Potency was 5900 nM (active).
For `O=C(C=Cc1cccnc1)NCCCCC1CCN(C(=O)c2ccccc2)CC1`, the Potency was 2.6 nM (active).
For `CC(C)(O)Cn1c(NC(=O)c2ccc(-c3cn[nH]c3)s2)nc2cc(CN3CCOCC3)ccc21`, the Potency was 2960 nM (active).
With `COc1cc2c(cc1OC)CN(CCc1ccc(NC(=O)c3cccc4c(=O)c5cccc(OC)c5[nH]c34)cc1)CC2` the Potency was 1320 nM (active).
With `O=C(Nc1cccnc1)N1CCC(Cc2cccc(Oc3ccc(C(F)(F)F)cn3)c2)CC1` the Potency was 8330 nM (active).
For `C=CC(=O)Nc1cc2c(Nc3ccc(F)c(Cl)c3)ncnc2cc1C#CC(C)(C)N1CCN(C)CC1`, the Potency was 5260 nM (active).

With `Nc1ccn(C[C@@H](CO)OCP(=O)(O)O)c(=O)n1` the “viability” value was 115% [at 23.2 µM].
